Source: PubChem BioAssay
Rows were chosen to be rich in hits. Some 6.2% of all compounds tested hit in one or more screens of this group.
KB-3-1 tox = kills parental KB-3-1 adenocarcinoma cells | KB-3-1 viability, CellTiter-Glo ATP luminescence, 72 h | Potency, µM (doses to about 46.1 µM), actives largely listed as cytotoxic | AID 1347075 | hit rate 1.4% among 400,000; also: nearly all actives have a fitted effect of over 60% in size
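Screening of KB-3-1 cells (DMEM, 10% FBS, phenol-red free) ran from lowest to highest compound concentration; after 72 h at 37 °C viability was read luminescently and curves fitted.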
HT1080NT lethal = kills 2HG-producing HT-1080-NT fibrosarcoma cells | Potency, µM (doses to about 46.1 µM), hits mostly cytotoxic | hit rate 1.6% among 360,000 | HT-1080-NT fibrosarcoma viability, CellTiter-Glo ATP luminescence, 48 h;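 also: NT is the 2HG producing partner of a matched IDH1 knockdown line; nearly all actives have a fitted effect of over 55% in size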
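HT-1080-NT fibrosarcoma cells (2HG-overproducing), 750 cells/well in RPMI with 5% FBS, dosed after 2 h and incubated 48 h at 37C. CellTiter-Glo luminescence normalized to DMSO and no-cell wells; concentration-response curves fitted and classed.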
HT1080 IDH1KD tx = kills HT-1080 cells with IDH1 knockdown. HT-1080 IDH1 knockdown viability, ATP luminescence, 48 h. Potency, µM (highest dose often 46.1 µM), most hits filed as cytotoxic. hit rate 2% among 360,000. AID 686971
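Knockdown cells (IDH1KD HT-1080) received compounds 2 h after plating at 750 cells/well and were kept 48 h at 37 °C in 5% FBS RPMI. A CellTiter-Glo luminescence read gave % activity for curve fitting.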
ATXN2 expr inh = reduces ATXN2 reporter expression in HEK-293 cells; HEK-293 ATXN2-luciferase reporter, luminescence, 24 h; Potency, µM (top dose mostly 57 µM), usual class: inhibitors; hit rate 0.72% among 360,000; AID 1745845; also: nearly all actives have a fitted effect of over 55% in size
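qHTS (up to 57 uM final) was run with 24 h compound exposure of reporter cells at 37 °C. Each well was multiplexed: SteadyGlo luminescence measured ATXN2-luciferase expression after a fluorogenic Gly-Phe-AFC viability readout (25 uM final).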
KB-V1 MDR tox = KB-V1 MDR subline cytotoxicity; hit rate 3.4% among 400,000; KB-V1 MDR cells viability, CellTiter-Glo, 72 h; Potency, µM (titrated, usually from 46.1 µM), usual class: cytotoxic; also: nearly all actives have a fitted effect of over 60% in size
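KB-V1 cells (P-gp-expressing MDR subline of KB-3-1) in phenol-red-free DMEM with 10% FBS were exposed to library compounds over a concentration series for 72 h at 37 degrees C. Viability read by CellTiter-Glo luminescence; concentration-effect curves fitted after normalization.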
S2 tox = viability counter-screen for ATXN expression inhibitors. hit rate 0.49% among 400,000. AID 651635. Potency, µM (doses to about 56.7 µM), most hits filed as cytotoxic. S2 cells (HEK-293 line with an ATXN2-luciferase reporter) viability, CellTiter-Fluor protease fluorescence, 24 h; also: nearly all actives have a fitted effect of over 40% in size
Of the large screens only hits and unclear results are named; the others gave an inactive call. Calls follow the shape of the dose curve; as a rule, active = well fitted curve in the direction sought with a large enough effect; inconclusive = small, poorly fitted or top-dose-only effect, or another doubt; inactive = no such curve, though single readings can be large; an effect the other way counts as inactive or inconclusive.

CCN1CCN(CCNC(=O)CCCCCn2c(=O)[nH]c3cc(C(=O)OC)ccc3c2=O)CC1	none
C[C@@H]1COC(=O)[C@@H](CC(=O)OC(C)(C)C)C/C=C\C[C@@H](CC(=O)N[C@H](CO)Cc2ccccc2)C(=O)N1	none
OC(CNC1Cc2ccccc2C1)c1ccccc1 (centres undefined)	none
O=C1N/C(=N\c2ccccn2)SC1Cc1ccc(Cl)cc1 (centres undefined)	none
Cc1ccccc1-n1ncc2c(SCC(=O)NC3CCCC3)ncnc21	KB-V1 MDR tox inconclusive
CC(C)CN(CC(C)C)S(=O)(=O)N1CCC(C(=O)NCc2cccs2)CC1	KB-V1 MDR tox inconclusive
O=C(C1CCC(Cn2c(=O)c3sccc3n(Cc3ccc(F)cc3)c2=O)CC1)N1CCOCC1 (centres undefined)	none (no result: HT1080NT lethal, HT1080 IDH1KD tx)
COc1ccccc1CNC(=O)C1CC2Cn3c(nc4ccccc43)C2N1C (centres undefined)	KB-V1 MDR tox inconclusive
C=C(C)C(=O)Oc1ccc(N=Nc2ccc(C)cc2)ccc1=O	HT1080NT lethal inconclusive, HT1080 IDH1KD tx 23µM, ATXN2 expr inh inconclusive, KB-V1 MDR tox inconclusive, S2 tox 32µM
CC(C)c1ccc(C2NC(=O)NC3=C2CCc2ccccc23)cc1 (centres undefined)	KB-3-1 tox 14.6µM, KB-V1 MDR tox 18.4µM
CC1CCCC(C)N1C(=O)COC(=O)c1ccco1 (centres undefined)	KB-V1 MDR tox inconclusive
Cc1cc(C(=O)Nc2cccc(-c3nc(CNC(=O)c4ccc[n+]([O-])c4)c(C)o3)c2)c(C)o1	none (no result: KB-3-1 tox, HT1080NT lethal, HT1080 IDH1KD tx, ATXN2 expr inh, KB-V1 MDR tox)
CN(C)CCNc1ncnc2c1sc1nc(N3CCCC3)c3c(c12)CC(C)(C)OC3	HT1080NT lethal inconclusive, HT1080 IDH1KD tx 21µM, ATXN2 expr inh inconclusive, KB-V1 MDR tox inconclusive, S2 tox inconclusive
O=c1cc(-c2ccc(O)c(O)c2)oc2ccc3ccccc3c12	ATXN2 expr inh inconclusive, KB-V1 MDR tox 18µM
O=C(c1ccc(S(=O)(=O)N2CCCCC2)cc1)N1CCc2ccccc2C1	KB-V1 MDR tox inconclusive (no result: S2 tox)
CCc1ccc(C2C(C(=O)Nc3ccccc3OC)=C(C)Nc3nc(SCc4ccccc4)nn32)cc1 (centres undefined)	none (no result: HT1080NT lethal, HT1080 IDH1KD tx)
CC(CNC(=O)Cn1cnc2c(NCc3ccccc3)ncnc21)c1ccccc1 (centres undefined)	none
O=C(CSc1cccc[n+]1[O-])c1cc(Cl)ccc1Cl	HT1080 IDH1KD tx 2.31µM (no result: S2 tox)
Cc1[nH]n(-c2nc(-c3ccc(Cl)cc3)cs2)c(=O)c1N=Nc1ccc(O)cc1	KB-3-1 tox inconclusive, HT1080NT lethal inconclusive, ATXN2 expr inh inconclusive, KB-V1 MDR tox 15µM (no result: S2 tox)
CCCCCCCCn1c(N2CCN(c3cccc(Cl)c3)CC2)nc2c1c(=O)[nH]c(=O)n2C	KB-V1 MDR tox 13µM
COC(=O)c1cc(Br)ccc1N(Cc1cc(OC)cc(OC)c1)S(C)(=O)=O	KB-V1 MDR tox inconclusive
Cc1ccc(-c2cc(=O)c3cc(F)ccc3[nH]2)cc1	KB-3-1 tox inconclusive, KB-V1 MDR tox inconclusive
CCn1c(SCC(N)=O)nc2c(c1=O)C1(CCCC1)Cc1ccccc1-2	none
COc1cc(CNC(=O)Nc2nc(C(N)Cc3ccc(Cl)cc3)cs2)cc(OC)c1OC (centres undefined)	KB-3-1 tox inconclusive, HT1080NT lethal 6.51µM, HT1080 IDH1KD tx inconclusive, ATXN2 expr inh inconclusive, S2 tox 25.1µM
CC1CCN(S(=O)(=O)N2CCC(C(=O)NCc3cccs3)CC2)CC1	KB-V1 MDR tox 18µM, S2 tox inconclusive
CN(C)CC(C)(O)c1ccc2c(c1)CN(Cc1cccn1-c1ncccn1)CCO2 (centres undefined)	none (no result: KB-3-1 tox, HT1080NT lethal, HT1080 IDH1KD tx, ATXN2 expr inh, KB-V1 MDR tox)
CC(C)C(=O)NC(=S)Nc1ccc(S(=O)(=O)Nc2ccccc2)cc1	KB-V1 MDR tox 23µM
COc1ccc(OC)c(NC(=O)CN(Cc2ccc(F)cc2)C2CCCCC2)c1	KB-3-1 tox 16µM, HT1080NT lethal inconclusive, HT1080 IDH1KD tx inconclusive, KB-V1 MDR tox inconclusive
NC(Cc1ccc(Cl)cc1)c1csc(NC(=O)NCCc2ccccc2)n1 (centres undefined)	KB-3-1 tox inconclusive, HT1080NT lethal 16.4µM, HT1080 IDH1KD tx inconclusive, ATXN2 expr inh inconclusive, S2 tox 28.2µM
